Mito fusion yeast – blocks mitochondrial division or promotes mitochondrial fusion; S. cerevisiae fusion-defective mutant growth rescue, CellTiterGlo 48 h; Potency, µM (highest dose often 46.1 µM), for the others: at the top dose growth rescue (activation), usual class: activators; actives 0.23% (n = 320,000); AID 485298; note: % of control where 0% means no effect; nearly all actives have a fitted effect of over 45% in size
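Temperature-sensitive fusion-defective S. cerevisiae (e.g. fzo1-1, mgm1-5) were grown with compound in YPEG medium (3% ethanol, 3% glycerol) for 48 hours at 37C. Growth rescue was measured as viability by CellTiterGlo luminescence after 10 minutes at ambient.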
PLK1 PBD block – blocks phosphopeptide binding to human PLK1 polo-box domain; P53350; Plk1 PBD binding of FITC phosphopeptide, fluorescence polarization; actives 2.8% (n = 360,000); Potency, µM, for inactives: max response, negative = inhibition, usual class: inhibitors; AID 720504; note: series mostly up to about 57 µM; % is set by controls: 0 for no effect and ±100 for the full control effect; nearly all actives have a fitted effect of over 65% in size
PKM2 act – PKM2 (human) enzyme activation. purified PKM2, Kinase-Glo ATP luminescence, activation; response scale: 0% is enzyme alone, no compound. Potency, µM (top dose mostly 57.5 µM), without a hit: top-dose activation, actives largely listed as activators. actives 0.34% (n = 260,000); note: % is set by controls: 0 for no effect and ±100 for the full control effect; nearly all actives have a fitted effect of over 55% in size
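Purified hPK-M2 (>95% pure) converted ADP (0.1 mM final) to ATP with 0.5 mM PEP in 50 mM imidazole pH7.2, KCl, MgCl2, Tween 20, BSA; 1 h at room temperature. ATP detected by Kinase-Glo luminescence.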
KAT2A inh – inhibitors of human GCN5L2 histone acetyltransferase. GCN5L2 HAT assay, ThioGlo1 CoA-SH fluorescence. Potency, µM (series often up to 58.9 µM), for the others: at the highest dose activity change, negative = inhibition, most hits filed as inhibitors. actives 0.21% (n = 390,000). AID 504327; note: % is set by controls: 0 for no effect and ±100 for the full control effect
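qHTS, 1536-well. 20nM enzyme, pH 7.5 HEPES/EDTA/Tween-20 buffer; 15 min compound preinc., RT. Start: 75uM H3(1-25), 70uM AcCoA, 50uM ThioGlo1. Read Ex340/Em540 at t=0 (autofluorescence flag) and t=20 min.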
GLS inh – glutaminase GLS (human) inhibition | actives 0.21% (n = 410,000) | Potency, µM (highest dose often 45.5 µM), for the others: top-dose activity change, negative = inhibition, hits mostly inhibitors | O94925 | GLS enzymatic activity, qHTS titration | AID 624170; note: % is set by controls: 0 for no effect and ±100 for the full control effect
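hKGA; 45 mM KH2PO4 pH 8.2 + 0.02% Tween-20; cpd via pin tool; 1 mM Gln soln; GluOx/HRP/Amplex Red; RT 30 min; fluor. t0 & final.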
VDR inhibitor – inhibitors of human vitamin D receptor; VDR-SRC2-3 peptide fluorescence polarization, 2 h; Potency, µM, without a hit: max response, negative = inhibition, hits mostly inhibitors; AID 504847; actives 0.93% (n = 400,000); note: % is set by controls: 0 for no effect and ±100 for the full control effect
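VDR–SRC2-3 interaction, FP format. Cmpds 23 nl via pintool, brief spin, 2 h ambient incubation.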
Starred values were filed as active, the others as inactive; ? = inconclusive; · = not tested or not shown; ! = not confirmed by another sample; [ ] = another dose, or the depositor's remark. Hits are enriched below; roughly 3.4% of the tested compounds scored in any of these assays. Calls come from the whole dose curve; as a rule, active = well fitted curve in the direction sought with a large enough effect; inconclusive = small, poorly fitted or top-dose-only effect, or another doubt; inactive = no such curve, though single readings can be large; an effect the other way counts as inactive or inconclusive. Potency is the fitted concentration of half-maximal effect.

SMILES	Mito fusion yeast	PLK1 PBD block	PKM2 act	KAT2A inh	GLS inh	VDR inhibitor
COc1ccc(OC)c(NC(=O)C(CC(=O)O)NCc2ccco2)c1 (stereo unspecified)	0%	-11%	1%	3.2µM*	14%	12%
COc1ccc2c(c1OC)C(=O)N1C2SC(C)(C)[C@H]1C(=O)NC1CCCC1 (stereo partly specified)	-2%	-6%	-8%	32µM*	4%	-5%
CCCc1nnc(NC(=O)CCC(=O)N2CCN(c3ccccc3)CC2)s1	-1%	-4%	·	-23%	37%	-14%
COc1ccccc1N1CCNC(C)C1=O (stereo unspecified)	1%	8.4µM*	-3%	-10%	?	79µM*
COc1nc(Nc2ccccc2F)nc(OC)n1	2%	-6%	-7%	3%	-9%	1%
COc1ccc(S(=O)(=O)N(CC(=O)NCc2ccncc2)c2ccc(C)cc2)cc1OC	4%	-5%	·	-2%	1%	-4%
Cc1ccc(C2=NS(=O)(=O)N(C)C(C(=O)Nc3ccc(F)cc3F)=C2)cc1	3%	-4%	6%	?	-4%	-13%
CCC(C(=O)OCC(=O)NC(=O)NC(C)(C)C)c1ccccc1 (stereo unspecified)	4%	27µM*	-12%	-4%	56%	-21%
COc1ccc(C(=O)Nc2cc3c(cc2N2CCCCC2)n(C)c(=O)n3C)cc1OC	13µM*	-9%	·	-9%	7%	-7%
COc1cc2c(c(OC)c1OC)-c1c(cc3c(c1OC)OCO3)C[C@@H](C)[C@](C)(O)C2	·	·	·	·	9%	·
O=C(N/N=C/c1ccc(O)c(O)c1)c1cc(-c2ccccc2)nc2ccccc12	2%	2%	8%	-11%	13µM*	-9%
COc1cccc(-c2cc(N(C)Cc3ccco3)ncn2)c1	·	·	·	-10%	·	45µM*
O=c1[nH]c(=S)[nH]c2c1C(c1ccc(Br)cc1)c1c([nH]c(=S)[nH]c1=O)O2	14%	6µM*	·	14µM*	?	89µM*
COc1cccc(C(=O)Nc2ccc3c(cc2=O)[C@@H](NC(C)=O)CCc2cc(OC)c(OC)c(OC)c2-3)c1	-85%	4%	·	?	2%	19%
CSCC[C@H](NC(=O)[C@H](Cc1ccccc1)NC[C@@H](NC[C@@H](N)CS)C(C)C)C(=O)O	·	·	·	28%	·	35µM*
O=C(CCc1nnc(Cc2c[nH]c3ccccc23)o1)NC1CCCC1	-1%	-14%	-5%	-1%	2%	0%
CCC1CC=CC2C1C(=O)N(Cc1ccccc1)C2c1ccc(C(F)(F)F)cc1 (stereo unspecified)	·	·	·	·	·	11%
O=C(CSc1ncccc1-c1nc2ccccc2[nH]1)NCc1ccco1	1%	19µM*	-1%	-9%	?	?
O=C(NCc1ccc(Cl)cc1)C(=O)NCC(c1cccnc1)N1CCN(c2ccccc2)CC1 (stereo unspecified)	·	·	·	-15%	12%	-4%
CCOC(=O)c1cc2c(=Cc3ccc(N(C)C)cc3)c3ccccc3n2[n+]1C	·	13µM*	·	·	29%	?
O=C(O)CC(C(=O)O)N1C(=O)/C(=C/c2ccc(-c3nc4ccccc4s3)o2)SC1=S (stereo unspecified)	-4%	-8%	-1%	?	11µM*	50µM*
COc1cc2c(cc1OC)C1=NC(=O)CN1C(SCc1ccccc1)=N2	10%	27µM*	-3%	?	10%	-8%
Cc1sc2ncnc(SCC(=O)NC(=O)c3cccn3C)c2c1C	6%	17µM*	5%	-4%	4%	-12%
CCC(/C=C1\Sc2ccc(OC)cc2N1CC)=C\c1sc2ccc(OC)cc2[n+]1CCCS(=O)(=O)[O-]	12%	?	-4%	3%	6%	?
Oc1ccc(COCc2ccccc2)c2cccnc12	10%	-27%	2%	25µM*!	0%	3%
COc1cc(/C=C/C2=NNC(=O)CC2)cc(OC)c1OC	4%	6%	·	-22%	-9%	-4%
O=C(N/N=C/c1ccco1)c1cccc(N2CCCC2=O)c1	-5%	-4%	-14%	-4%	1%	-22%

Assay outcomes from PubChem BioAssay.
